This passage reports outcome and AC50 results from PubChem BioAssay (EPA / NIEHS).

A short description of test [1]: ATG_XTT_Cytotoxicity: Cytotoxicity Assessment in the Attagene TRANS-FACTORIAL HepG2 Assay (AID 2283584). The procedure, abridged:
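HepG2 cells transiently transfected with GAL4-UAS multiple reporter units, dosed 24 h; cytotoxicity read by XTT as loss of signal versus DMSO baseline.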

Test [2] addresses Cellular tumor antigen p53 (Homo sapiens) (UniProt P04637). Briefly: TOX21_p53_BLA_p2_ratio: Tox21 HCT-116 p53 Agonism Beta-lactamase Assay, Ratio, Phase 2 (AID 2283592). The method in brief: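 First, HCT116 reporter cells settle for 5 h at 37C. Next, DMSO compound solutions are pinned in (217-fold dilution) and left 16 h. Finally, CCF4-AM substrate is loaded 2 h at room temperature and the 460/530 nm ratio read.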

A short description of test [3]: TOX21_p53_BLA_p3_viability: Viability Assessment in the Tox21 HCT-116 p53 Agonism Beta-lactamase Assay, Phase 3 (AID 2283593).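 Also: cells exposed to compound for 16 h before reading.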 The procedure, abridged:
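Cellular ATP was quantified by CellTiter-Glo luminescence, read after 30 min at room temperature. Beforehand, HCT116 cells (4000/well) received compound 5 h post-seeding, 217-fold diluted from DMSO, then incubated 16 h at 37C.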

In test [4] the target is Cellular tumor antigen p53 (Homo sapiens) (UniProt P04637). Briefly: TOX21_p53_BLA_p3_ratio: Tox21 HCT-116 p53 Agonism Beta-lactamase Assay, Ratio, Phase 3 (AID 2283596). The method in brief:
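Cells were seeded at 4000/well, rested 5 h at 37C, then dosed with DMSO compound solutions (217-fold dilution) for 16 h. CCF4-AM substrate was loaded for 2 h at room temperature, and the 460/530 nm emission ratio was fitted for gain of signal versus DMSO.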

Test [5] can be described thus: TOX21_p53_BLA_p5_viability: Viability Assessment in the Tox21 HCT-116 p53 Agonism Beta-lactamase Assay, Phase 5 (AID 2283600). The procedure, abridged: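 Decreased CellTiter-Glo luminescence denotes lost viability. Exposure: 16 h at 37C, 5% CO2, with compounds from DMSO stocks diluted 217-fold in wells of 4000 cells.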
Test [6] addresses Cellular tumor antigen p53 (Homo sapiens) (UniProt P04637). Put plainly: TOX21_p53_BLA_p5_ratio: Tox21 HCT-116 p53 Agonism Beta-lactamase Assay, Ratio, Phase 5 (AID 2283599). The procedure, abridged:
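Beta-lactamase reporter ratio (blue 460 nm over green 530 nm, 405 nm excitation) after 2 h CCF4-AM loading, in HCT-116 cells exposed 16 h at 37 C to compounds pinned at 217-fold dilution. Increases relative to DMSO baseline scored.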

Test [7] shares this target. Briefly: TOX21_p53_BLA_p4_ratio: Tox21 HCT-116 p53 Agonism Beta-lactamase Assay, Ratio, Phase 4 (AID 2283601). The procedure, abridged:
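Signal is the blue/green (460nm/530nm) ratio of cleaved versus uncleaved CCF4-AM substrate, read after 2 h substrate loading. Cells were HCT116 carrying the p53-responsive beta-lactamase reporter, dosed 16 h at 37C, 5% CO2; CellTiter-Glo measured in parallel.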

Test [8] is described as follows: TOX21_p53_BLA_p4_viability: Viability Assessment in the Tox21 HCT-116 p53 Agonism Beta-lactamase Assay, Phase 4 (AID 2283597).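 Also: hits lower the luminescence signal meaning cytotoxicity.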 The method in brief: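 4000 HCT116 cells per well; 5 h attachment; compounds from DMSO, 217-fold dilution; 16 h at 37C. Then CCF4-AM, 2 h RT, followed by CellTiter-Glo, 30 min RT, luminescence. Decrease = cytotoxicity.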

SMILES strings stand for the structures. Records with an inconclusive call do not appear. Some structures have more than one record in an assay (separate samples or runs), and their calls can disagree. Active and inactive are the calls of the source. The calls were made as follows: active = hit-call score of the fitted dose curve at least 0.9, where 1 is the maximum; inconclusive = response in the unintended direction; inactive = score below 0.9.

Cellular tumor antigen p53 (Homo sapiens), sequence (P04637 whole entry, looked up): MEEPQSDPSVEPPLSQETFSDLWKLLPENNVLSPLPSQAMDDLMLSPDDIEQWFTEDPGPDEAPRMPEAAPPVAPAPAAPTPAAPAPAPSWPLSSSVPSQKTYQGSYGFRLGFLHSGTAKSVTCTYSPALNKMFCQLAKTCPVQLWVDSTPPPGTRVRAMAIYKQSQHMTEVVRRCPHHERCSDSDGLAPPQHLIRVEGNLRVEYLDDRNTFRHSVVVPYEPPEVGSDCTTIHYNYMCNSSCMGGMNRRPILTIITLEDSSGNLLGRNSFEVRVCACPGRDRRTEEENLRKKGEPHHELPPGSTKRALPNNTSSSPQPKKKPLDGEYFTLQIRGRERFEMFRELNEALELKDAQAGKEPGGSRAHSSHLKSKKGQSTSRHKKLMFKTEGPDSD

As for `ON(Cc1ccccc1)Cc1ccccc1`, the compound was called inactive in test [1], in test [2], in test [3], in test [4] and in test [5].
Regarding `Cc1ccccc1C`, the compound was classed as inactive in test [1], in test [2], in test [3], in test [6], in test [5] and in test [7].
Usually AC50 stands for the concentration giving half of the maximal activity seen. On to `CN(C)c1ccc(N=Nc2ccccc2C(=O)O)cc1`, for which the call in test [1], in test [2] and in test [7] was inactive. Besides, the AC50 in test [3] is 75 µM (active); in test [8] it was 68 µM (active); in test [5] it was 75.8 µM (active).
With `COc1c2ccoc2cc2oc(=O)ccc12`, the compound was classed as inactive in test [1], in test [2], in test [3], in test [4], in test [5] and in test [7].
`CCO[Si](CCCN=C=O)(OCC)OCC`: the outcome in test [1], in test [2] and in test [4] was inactive.
`N[C@H]1C(O)O[C@H](CO)[C@H](O)[C@@H]1O` (some centres undefined): the compound was classed as inactive in test [1], in test [3], in test [4], in test [6], in test [5] and in test [7].
For `CCCCCCCCC(=O)OCC`, the outcome in test [1], in test [4], in test [8], in test [6] and in test [5] was inactive.
As for `COc1ccc([C@@H]2CC(=O)c3c(O)cc(O[C@@H]4O[C@H](CO[C@@H]5O[C@@H](C)[C@H](O)[C@@H](O)[C@H]5O)[C@@H](O)[C@H](O)[C@H]4O)cc3O2)cc1OC`, the compound was called inactive in test [1], in test [2], in test [4], in test [8], in test [6] and in test [5].
`OCCNCc1ccccc1`: the compound was classed as inactive in test [1], in test [3], in test [4], in test [8] and in test [5].
Turning to `CC1=NC(C)OC1C` (centres undefined), the call in test [1], in test [2], in test [3], in test [6], in test [5] and in test [7] was inactive.
In the case of `CC1(C)S[C@@H]2[C@H](NC(=O)COc3ccccc3)C(=O)N2[C@H]1C(=O)O`, the outcome in test [1], in test [2], in test [4], in test [8], in test [6] and in test [7] was inactive.
`CCC(=O)Oc1ccc(/C(CC)=C(\CC)c2ccc(OC(=O)CC)cc2)cc1`: the result in test [1], in test [5] and in test [7] was inactive. For the same compound, the concentration at half-maximal activity (AC50) in test [2] is 6.81 µM (active); in test [4] it was 16.4 µM (active); in test [6], 5.08 µM (active).
Regarding `CCCCCCCCCCOC(C)=O`, the outcome in test [1], in test [2], in test [4], in test [5] and in test [7] was inactive.
As to `CCO[Si](C)(OCC)OCC`, the call in test [1], in test [2], in test [4], in test [6], in test [5] and in test [7] was inactive.
Consider `CCOCC(=O)O`, for which the compound was called inactive in test [1], in test [4], in test [8], in test [6] and in test [5].
With `CC1=NN(c2cc(S(=O)(=O)O)ccc2Cl)C(=O)C1N=Nc1ccccc1` (centres undefined), the outcome in test [1], in test [2], in test [4], in test [8], in test [6] and in test [7] was inactive.
Regarding `CCN(Cc1cccc(S(=O)(=O)O)c1)c1ccc(C(=C2C=CC(=[N+](CC)Cc3cccc(S(=O)(=O)[O-])c3)C=C2)c2ccccc2)cc1`, the compound was classed as inactive in test [1], in test [3], in test [6] and in test [7].
In the case of `Cc1cnc(NC(=O)C2=C(O)c3ccccc3S(=O)(=O)N2C)s1`, the compound was classed as inactive in test [1], in test [2], in test [4] and in test [7].
With `CCc1nccnc1C`, the outcome in test [1], in test [2], in test [8] and in test [5] was inactive.
With `CCC(CC)C(=O)O`, the compound was classed as inactive in test [1], in test [2], in test [3] and in test [5].
Regarding `NC(CO)(CO)CO`, the compound was called inactive in test [1], in test [2], in test [4], in test [6], in test [5] and in test [7].
For the compound `CC(C)c1ccc(C#N)cc1`, the compound was classed as inactive in test [1], in test [2], in test [3], in test [5] and in test [7].
With `CC(C)CCCCCOC(=O)CCS`, the compound was called inactive in test [1], in test [2] and in test [4].
With `Cc1cc(C)c(C(=O)O)c(C)c1`, the call in test [1], in test [2], in test [4], in test [6] and in test [7] was inactive.
As to `CCCCCCOC(=O)C(C)CC` (centres undefined), the call in test [1], in test [2], in test [8] and in test [7] was inactive.
For `CNC(=S)NN`, the compound was called inactive in test [1], in test [2], in test [4], in test [5] and in test [7].
Turning to `CC(=O)C=CC1C(C)=CCC(C)C1(C)C` (centres undefined), the compound was classed as inactive in test [1], in test [2], in test [3], in test [5] and in test [7].
As to `CCCCCCCCCCCCCCCCCC#N`, the result in test [1], in test [2], in test [4], in test [8], in test [6] and in test [5] was inactive.
Regarding `NC(=O)NNC(N)=O`, the compound was classed as inactive in test [1], in test [2], in test [4], in test [8], in test [6] and in test [5].
Turning to `NNC(=O)c1cccc(C(=O)NN)c1`, the result in test [1], in test [2], in test [4], in test [8], in test [6] and in test [7] was inactive.
For `COC(=O)c1c(C)cc(O)c(C)c1O`, the call in test [1], in test [2], in test [8], in test [6], in test [5] and in test [7] was inactive.
Consider `CC1=CC[C@H](C(C)C)C=C1`, for which the call in test [1], in test [3] and in test [5] was inactive.
As to `O=C(c1ccc(O)cc1)c1ccc(O)cc1O`, the result in test [1], in test [2], in test [4], in test [6] and in test [7] was inactive. Moreover, the concentration at half-maximal activity (AC50) in test [4] was 68.5 µM (active); in test [6], 86.2 µM (active); in test [7], 72.9 µM (active).
With `CCOC(=O)c1ccccc1C(=C1C=C(Br)C(=O)C(Br)=C1)c1cc(Br)c(O)c(Br)c1`, the outcome in test [1] and in test [5] was inactive. In addition, the AC50 in test [2] is 10.2 µM (active); in test [4] it was 10.4 µM (active); in test [8], 9.49 µM (active); in test [6], 15.2 µM (active); in test [7], 8.23 µM (active).
